Whole data set: some 33,000 sequences, median “E-score (-0.5 to 0.5)” near -0.015, cut for the highest 2% near 0.3. Many of the other results were omitted from the sample, so the highest values are more common in it than they were.
These sequences were tested against T1, Abf1 (UniProt P14164) (assay: PBM E-score (8-mer binding enrichment) (E-score (-0.5 to 0.5)); higher = stronger / more preferred TF binding). Conditions: protein concentration: 200 nM; construct: GST-full length.
T1 sequence: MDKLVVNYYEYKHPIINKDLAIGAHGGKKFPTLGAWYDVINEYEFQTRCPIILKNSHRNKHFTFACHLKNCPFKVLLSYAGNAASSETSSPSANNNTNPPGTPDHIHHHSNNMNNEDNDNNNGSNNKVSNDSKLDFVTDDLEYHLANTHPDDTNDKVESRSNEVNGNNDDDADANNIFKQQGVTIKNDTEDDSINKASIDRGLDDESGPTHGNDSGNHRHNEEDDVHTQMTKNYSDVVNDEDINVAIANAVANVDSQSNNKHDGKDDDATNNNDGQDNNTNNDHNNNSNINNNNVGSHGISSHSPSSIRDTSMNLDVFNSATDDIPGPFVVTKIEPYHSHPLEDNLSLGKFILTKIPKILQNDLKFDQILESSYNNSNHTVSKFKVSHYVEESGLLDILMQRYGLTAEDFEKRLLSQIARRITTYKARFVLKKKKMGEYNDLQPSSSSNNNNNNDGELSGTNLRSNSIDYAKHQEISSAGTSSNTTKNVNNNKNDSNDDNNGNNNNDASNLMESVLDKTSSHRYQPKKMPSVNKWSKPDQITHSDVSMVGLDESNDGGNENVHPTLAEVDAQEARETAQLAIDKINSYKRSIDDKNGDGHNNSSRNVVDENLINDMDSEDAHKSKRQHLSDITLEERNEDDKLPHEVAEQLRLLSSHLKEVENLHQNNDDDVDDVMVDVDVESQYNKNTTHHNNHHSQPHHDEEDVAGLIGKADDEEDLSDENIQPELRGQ
Summary of the method: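 Each ungapped eight-base word and its reverse complement, pooled, received an E-score from the Universal PBM Analysis Suite. Underlying scans, normalised with masliner, recorded fluorescent anti-GST bound to GST-tagged yeast transcription factors. These were applied at about 100-200 nM to universal all-10-mer Agilent arrays double-stranded by primer extension.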

| Sequence | PBM E-score |
| --- | --- |
| AACCGTCG | 0.298 |
| AACAGCCC | -0.373 |
| ATTCACGA | 0.235 |
| AAGTGACC | 0.252 |
| AACGGGGC | -0.0372 |
| ACAGTTTA | -0.0111 |
| CGGACGAC | 0.343 |
| GAGGAACA | -0.095 |
| ACGAACGG | 0.312 |
| ATGACCCC | -0.103 |
| AGTTTATC | 0.173 |
| CAATGATC | 0.31 |
| CGTCCATC | 0.0706 |
| ACGTCGTA | 0.228 |
| GAGTATAC | 0.0804 |
| CGAAGGGA | -0.118 |
| ATCACGCA | 0.272 |
| CTTATCCC | -0.0767 |
| AATTCTCG | 0.162 |
| GCGTATAA | 0.154 |
| AGGGTGAG | -0.102 |
| CCACCTGA | -0.0561 |

| Sequence | PBM E-score |
| --- | --- |
| CCAAACCG | -0.0285 |
| CGTAGAAG | 0.222 |
| GTAGATCA | 0.319 |
| TACCAGTA | 0.0685 |
| ACGATCAC | 0.274 |
| CTGTCGCC | -0.202 |
| AGATCAAT | 0.12 |
| AACGATAG | 0.265 |
| CTACCTTC | 0.0107 |
| CTGAATCA | -0.0743 |
| GTACGACA | 0.36 |
| CCGCAGTC | -0.165 |
| CTTACGTA | 0.212 |
| TATTATCA | 0.34 |
| CACGAGAG | 0.0678 |
| CATGACGA | 0.374 |
| TCCGTAGA | 0.143 |
| GAACAGCC | -0.195 |
| GGGGGCCA | -0.462 |
| ACACGACC | -0.00503 |
| TGGTGGAA | -0.0333 |
| AGTATCAT | 0.286 |

| Sequence | PBM E-score |
| --- | --- |
| GCAAGCGC | -0.201 |
| ACGATCAT | 0.222 |
| GGATCACC | 0.247 |
| AATTACGA | 0.186 |
| AAATGACG | 0.187 |
| ACCAAGCT | -0.00876 |
| CTAGTGAC | 0.316 |
| ACCGTACA | 0.327 |
| CTCGAGGC | -0.193 |
| CGGACGAA | 0.35 |
| CAATGACA | 0.214 |
| TCTGATAA | 0.134 |
| GATCGTCA | 0.277 |
| TATACGGA | 0.164 |
| ACTTATCA | 0.231 |
| CGTACCGA | 0.232 |
| AGAATGAT | 0.33 |
| CGTACTAC | 0.274 |
| GTTGGTCA | 0.221 |
| ACTTATCC | 0.11 |
| CACCTCGC | -0.0945 |
| AATATCGC | 0.283 |

| Sequence | PBM E-score |
| --- | --- |
| GATCGCTA | 0.157 |
| CCGATACC | -0.101 |
| CATGATGG | -0.191 |
| ATATAAAA | 0.185 |
| GATGATAA | 0.36 |
| ACCGTATC | 0.225 |
| CCTAAATC | 0.154 |
| ATGATCTC | 0.296 |
| CTCAGCCA | -0.0785 |
| ATGACAGA | 0.128 |
| AACACTTG | -0.0627 |
| ATGCACGC | -0.131 |
| AACGACAC | 0.238 |
| AATCGTAT | 0.297 |
| ATGATTTA | 0.296 |
| TATTACGA | 0.311 |
| GGATATAC | -0.053 |
| AACTCCTG | -0.177 |
| AGCGTGAC | 0.186 |
| AATACGAT | 0.276 |
